# From PubChem BioAssay AID651650 (Sanford-Burnham Center for Chemical Genomics, 2012)
# Target: Neuropilin-1 (Homo sapiens) (UniProt O14786)
# Experiment: blockers of CendR peptide binding to NRP-1 – biochemical, FP and AlphaScreen panel, dose response (AID 651650)
# Details: NRP-1 b1b2 / RPARPAR peptide binding, FP or AlphaScreen; run 1, at 100 µM (top of the series)
# Chain of Neuropilin-1 (Homo sapiens) (O14786 whole entry, looked up): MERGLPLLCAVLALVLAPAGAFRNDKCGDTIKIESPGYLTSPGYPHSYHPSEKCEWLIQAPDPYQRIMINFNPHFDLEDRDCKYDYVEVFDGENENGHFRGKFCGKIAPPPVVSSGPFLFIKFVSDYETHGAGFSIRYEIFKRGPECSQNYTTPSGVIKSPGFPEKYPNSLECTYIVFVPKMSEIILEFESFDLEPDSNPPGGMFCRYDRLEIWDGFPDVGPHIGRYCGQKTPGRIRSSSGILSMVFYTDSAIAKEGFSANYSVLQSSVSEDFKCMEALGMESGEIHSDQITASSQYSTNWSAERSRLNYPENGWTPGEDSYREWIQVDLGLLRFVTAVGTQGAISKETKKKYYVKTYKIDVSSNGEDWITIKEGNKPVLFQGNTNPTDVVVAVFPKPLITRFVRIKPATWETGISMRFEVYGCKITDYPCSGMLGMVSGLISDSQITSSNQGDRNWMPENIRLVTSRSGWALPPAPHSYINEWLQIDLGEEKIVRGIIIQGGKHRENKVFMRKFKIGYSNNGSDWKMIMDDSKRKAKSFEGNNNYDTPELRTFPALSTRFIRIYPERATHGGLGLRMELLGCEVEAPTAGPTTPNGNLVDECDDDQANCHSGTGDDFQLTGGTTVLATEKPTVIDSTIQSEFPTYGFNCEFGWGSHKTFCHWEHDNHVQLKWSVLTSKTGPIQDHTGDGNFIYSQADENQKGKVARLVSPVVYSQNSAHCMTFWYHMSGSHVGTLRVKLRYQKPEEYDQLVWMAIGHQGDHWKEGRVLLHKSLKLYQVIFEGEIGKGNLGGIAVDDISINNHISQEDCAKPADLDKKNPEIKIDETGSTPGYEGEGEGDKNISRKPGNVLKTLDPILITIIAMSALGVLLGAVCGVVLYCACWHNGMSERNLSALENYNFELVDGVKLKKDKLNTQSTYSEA
row,SMILES,inhibition
1,CC1(C)CN=C(Nc2ccc(F)c(Cl)c2)S1,82.2%
2,CC(=O)OC1CC[C@]2(C#N)[C@H]3CC[C@]4(C)[C@H](C5C=CC(=O)O5)CCC4(O)C3CCC2(O)C1 (some centres undefined),58.3%
3,O=S(=O)(c1cc(Cl)cc(Cl)c1)N1Cc2cc(-c3ccccc3)ccc2-n2nncc2C1,13.6%
4,Cc1c(NP(=O)(C(C)(C)C)C(C)(C)C)c(=O)n(-c2ccccc2)n1C,31.8%
5,COC(=O)C1=C(c2ccc(F)cc2OCc2ccccc2)C[C@@H]2CC[C@H]1N2C(=O)NCCNC(C)=O,95.9%
6,Cc1ccc(C(=O)C2CN3CCC2CC3)cc1 (centres undefined),26.3%
7,CCC1C2Cc3ccc(O)cc3C1(CC)CCN2C (centres undefined),3.24%
8,Cc1ccc(Cn2nnnc2CN2CCC(n3nnc4ccccc43)CC2)cc1,15.9%
9,COC(=O)C1=C(c2cccc(C#N)c2)C[C@@H]2CC[C@H]1N2C(=O)NCCO,39.7%
10,C=CCN1C(=O)C2(C(C(=O)OCC)=C(N)Oc3ccccc32)c2c1c1ccccc1oc2=O (centres undefined),4.11%
11,O=C1C=CC(=O)C2C1C1(Cl)C(Cl)=C(Cl)C2(Cl)C1(Cl)Cl (centres undefined),44.9%
12,CCC(=NCCc1ccccc1)c1c(O)n(C2CCCCC2)c(=O)[nH]c1=O,42.9%
13,Cc1ccc(C2(O)CCN3CCCCC32)cc1 (centres undefined),-5.87%
14,CN1C[C@H](CO)C=C2c3cccc4[nH]cc(c34)C[C@H]21,51.6%
